# The sample as a whole holds a higher share of the strongest signals than the screen did.
# B1: CBM13 2a (Mycobacterium tuberculosum), P64849 (protein)
# chain: DGPVQLKSRLGDVCLDAPSGSWFSPLVINPCNGTDFQRWNLTDDRQVESVAFPGECVNIGNALWARLQPCVNWISQHWTVQPDGLVKSDLDACLTVLGGPDPGTWVSTRWCDPNAPDQQWDSVPLEHHHHHH
# Experiments:
# Test in all cases: glycan array binding signal (z-score within array); higher = stronger binding
# Conditions in all cases: glycan notation: IUPAC condensed, linker removed
# Fuc(a1-2)Gal(b1-4)GlcNAc = target: Fuc(a1-2)Gal(b1-4)GlcNAc
# Method in brief: (§1)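 The binding signal is a Z-score computed within each array. Data were drawn from 3228 arrays in the Consortium for Functional Glycomics database, restricted to those with a known protein sequence. Scores were averaged over arrays of the same protein sequence at different concentrations or buffers, and over linkers, and negative values can be taken as non-binding.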
# [1] = target: Fuc(a1-2)Gal(b1-4)GlcNAc(b1-2)Man(a1-3)[Fuc(a1-2)Gal(b1-4)GlcNAc(b1-2)Man(a1-6)]Man(b1-4)GlcNAc(b1-4)[Fuc(a1-6)]GlcNAc
# Method in brief: as §1
# [2] = target: Fuc(a1-2)Gal(b1-4)GlcNAc(b1-3)Gal(b1-4)GlcNAc
# Method in brief: as §1
# Fuc(a1-2)[Gal(a1-3)]Gal = target: Fuc(a1-2)[Gal(a1-3)]Gal
# Method in brief: as §1
# [3] = target: Fuc(a1-2)[GalNAc(a1-3)]Gal(b1-4)GlcNAc(b1-6)GalNAc
# Method in brief: as §1
# [4] = target: Fuc(a1-2)[GalNAc(a1-3)]Gal(b1-4)[Fuc(a1-3)]GlcNAc
# Method in brief: as §1
# [5] = target: Fuc(a1-3)[GalNAc(b1-4)]GlcNAc
# Method in brief: as §1
# [6] = target: Gal(a1-3)Gal(b1-3)GlcNAc(b1-3)GalNAc
# Method in brief: as §1
# [7] = target: Gal(a1-3)Gal(b1-3)GlcNAc(b1-6)GalNAc
# Method in brief: as §1
# [8] = target: Gal(a1-3)Gal(b1-4)GlcNAc(b1-2)Man(a1-3)[Gal(a1-3)Gal(b1-4)GlcNAc(b1-2)Man(a1-6)]Man(b1-4)GlcNAc(b1-4)GlcNAc
# Method in brief: as §1
# [9] = target: Gal(a1-4)Gal(b1-4)GlcNAc(b1-3)Gal(b1-4)Glc
# Method in brief: as §1
# Gal(b1-3)Gal(b1-4)GlcNAc = target: Gal(b1-3)Gal(b1-4)GlcNAc
# Method in brief: as §1
# [10] = target: Gal(b1-3)GalNAc(b1-4)Gal(b1-4)Glc
# Method in brief: as §1
# [11] = target: Gal(b1-3)GlcNAc(b1-2)Man(a1-3)[GlcNAc(b1-4)][Gal(b1-3)GlcNAc(b1-2)Man(a1-6)]Man(b1-4)GlcNAc(b1-4)GlcNAc
# Method in brief: as §1
# [12] = target: Gal(b1-3)GlcNAc(b1-6)Gal(b1-4)GlcNAc
# Method in brief: as §1
# [13] = target: Gal(b1-3)[Fuc(a1-4)]GlcNAc(b1-3)Gal(b1-4)[Fuc(a1-3)]GlcNAc
# Method in brief: as §1
# [14] = target: Gal(b1-4)GalNAc(b1-3)[Fuc(a1-2)]Gal(b1-4)GlcNAc
# Method in brief: as §1
# [15] = target: Gal(b1-4)GlcNAc(b1-2)Man(a1-3)[Gal(b1-4)GlcNAc(b1-2)Man(a1-6)]Man(b1-4)GlcNAc(b1-4)[Fuc(a1-6)]GlcNAc
# Method in brief: as §1
# [16] = target: Gal(b1-4)GlcNAc(b1-3)Gal(b1-3)GlcNAc
# Method in brief: as §1
# [17] = target: Gal(b1-4)GlcNAc(b1-3)Gal(b1-4)GlcNAc(b1-2)Man(a1-3)[Gal(b1-4)GlcNAc(b1-3)Gal(b1-4)GlcNAc(b1-2)Man(a1-6)]Man(b1-4)GlcNAc(b1-4)GlcNAc
# Method in brief: as §1
# [18] = target: Gal(b1-4)GlcNAc(b1-3)Gal(b1-4)GlcNAc(b1-3)Gal(b1-4)GlcNAc(b1-2)Man(a1-3)[Gal(b1-4)GlcNAc(b1-3)Gal(b1-4)GlcNAc(b1-3)Gal(b1-4)GlcNAc(b1-2)Man(a1-6)]Man(b1-4)GlcNAc(b1-4)GlcNAc
# Method in brief: as §1
# [19] = target: Gal(b1-4)GlcNAc(b1-3)Gal(b1-4)GlcNAc(b1-3)GalNAc
# Method in brief: as §1
# [20] = target: Gal(b1-4)GlcNAc(b1-3)Gal(b1-4)GlcNAc(b1-3)[Gal(b1-4)GlcNAc(b1-3)Gal(b1-4)GlcNAc(b1-6)]GalNAc
# Method in brief: as §1
# [21] = target: Gal(b1-4)GlcNAc(b1-3)Gal(b1-4)GlcNAc(b1-6)[Gal(b1-3)]GalNAc
# Method in brief: as §1
# Gal4S(b1-4)GlcNAc = target: Gal4S(b1-4)GlcNAc
# Method in brief: as §1
# Gal6P(b1-4)GlcNAc = target: Gal6P(b1-4)GlcNAc
# Method in brief: as §1
# GalNAc(b1-3)GalNAc = target: GalNAc(b1-3)GalNAc
# Method in brief: as §1
# GalNAc(b1-6)GalNAc = target: GalNAc(b1-6)GalNAc
# Method in brief: as §1
# [22] = target: GlcNAc(b1-2)[GlcNAc(b1-4)]Man(a1-3)[GlcNAc(b1-4)][GlcNAc(b1-2)[GlcNAc(b1-6)]Man(a1-6)]Man(b1-4)GlcNAc(b1-4)[Fuc(a1-6)]GlcNAc
# Method in brief: as §1
# [23] = target: GlcNAc(b1-2)[GlcNAc(b1-6)]Man(a1-6)[GlcNAc(b1-2)Man(a1-3)]Man(b1-4)GlcNAc(b1-4)GlcNAc
# Method in brief: as §1
# [24] = target: GlcNAc(b1-3)Gal(b1-4)GlcNAc(b1-3)Gal(b1-4)GlcNAc(b1-3)Gal(b1-4)GlcNAc(b1-3)Gal(b1-4)GlcNAc(b1-2)Man(a1-3)[GlcNAc(b1-3)Gal(b1-4)GlcNAc(b1-3)Gal(b1-4)GlcNAc(b1-3)Gal(b1-4)GlcNAc(b1-3)Gal(b1-4)GlcNAc(b1-2)Man(a1-6)]Man(b1-4)GlcNAc(b1-4)[Fuc(a1-6)]GlcNAc
# Method in brief: as §1
# [25] = target: GlcNAc(b1-4)Gal(b1-4)GlcNAc
# Method in brief: as §1
# [26] = target: GlcNAc(b1-4)GlcNAc(b1-4)GlcNAc(b1-4)GlcNAc(b1-4)GlcNAc
# Method in brief: as §1
# [27] = target: GlcNAc6S(b1-3)Gal(b1-4)GlcNAc
# Method in brief: as §1
# [28] = target: Man(a1-2)Man(a1-3)[Man(a1-2)Man(a1-6)]Man(a1-6)[Man(a1-2)Man(a1-2)Man(a1-3)]Man
# Method in brief: as §1
# [29] = target: Man(a1-3)[Man(a1-6)]Man(a1-6)[Man(a1-2)Man(a1-3)]Man(b1-4)GlcNAc(b1-4)GlcNAc
# Method in brief: as §1
# [30] = target: Neu5Ac(a2-3)Gal(b1-3)GalNAc6S
# Method in brief: as §1
# [31] = target: Neu5Ac(a2-3)Gal(b1-3)GlcNAc(b1-2)Man(a1-3)[GlcNAc(b1-4)][Neu5Ac(a2-3)Gal(b1-3)GlcNAc(b1-2)Man(a1-6)]Man(b1-4)GlcNAc(b1-4)GlcNAc
# Method in brief: as §1
# [32] = target: Neu5Ac(a2-3)Gal(b1-3)[Neu5Ac(a2-6)]GlcNAc(b1-3)[Fuc(a1-3)[Gal(b1-4)]GlcNAc(b1-6)]Gal(b1-4)Glc
# Method in brief: as §1
# [33] = target: Neu5Ac(a2-3)Gal(b1-4)GlcNAc(b1-2)[Neu5Ac(a2-3)Gal(b1-4)GlcNAc(b1-2)]Man(a1-6)[Neu5Ac(a2-3)Gal(b1-4)GlcNAc(b1-2)Man(a1-3)][GlcNAc(b1-4)]Man(b1-4)GlcNAc(b1-4)GlcNAc
# Method in brief: as §1
# [34] = target: Neu5Ac(a2-3)Gal(b1-4)GlcNAc(b1-2)[Neu5Ac(a2-3)Gal(b1-4)GlcNAc(b1-6)]Man(a1-6)[Neu5Ac(a2-3)Gal(b1-4)GlcNAc(b1-2)Man(a1-3)]Man(b1-4)GlcNAc(b1-4)GlcNAc
# Method in brief: as §1
# [35] = target: Neu5Ac(a2-3)Gal(b1-4)GlcNAc(b1-3)Gal(b1-4)GlcNAc
# Method in brief: as §1
# [36] = target: Neu5Ac(a2-3)Gal(b1-4)GlcNAc(b1-3)Gal(b1-4)GlcNAc(b1-2)Man(a1-3)[Neu5Ac(a2-3)Gal(b1-4)GlcNAc(b1-3)Gal(b1-4)GlcNAc(b1-2)Man(a1-6)]Man(b1-4)GlcNAc(b1-4)GlcNAc
# Method in brief: as §1
# [37] = target: Neu5Ac(a2-3)Gal(b1-4)GlcNAc(b1-3)Gal(b1-4)GlcNAc(b1-3)Gal(b1-4)GlcNAc(b1-2)Man(a1-3)[Neu5Ac(a2-3)Gal(b1-4)GlcNAc(b1-3)Gal(b1-4)GlcNAc(b1-3)Gal(b1-4)GlcNAc(b1-2)Man(a1-6)]GalNAc
# Method in brief: as §1
# [38] = target: Neu5Ac(a2-3)Gal6S(b1-4)[Fuc(a1-3)]GlcNAc
# Method in brief: as §1
# [39] = target: Neu5Ac(a2-3)[GalNAc(b1-4)]Gal(b1-4)GlcNAc(b1-3)GalNAc
# Method in brief: as §1
# [40] = target: Neu5Ac(a2-6)Gal(b1-4)GlcNAc(b1-2)Man(a1-3)Man(b1-4)GlcNAc(b1-4)GlcNAc
# Method in brief: as §1
# [41] = target: Neu5Ac(a2-6)Gal(b1-4)GlcNAc(b1-3)Gal(b1-4)GlcNAc(b1-3)Gal(b1-4)GlcNAc(b1-2)Man(a1-3)[Neu5Ac(a2-6)Gal(b1-4)GlcNAc(b1-3)Gal(b1-4)GlcNAc(b1-3)Gal(b1-4)GlcNAc(b1-2)Man(a1-6)]GalNAc
# Method in brief: as §1
# [42] = target: Neu5Ac(a2-6)Gal(b1-4)GlcNAc(b1-3)Gal(b1-4)GlcNAc(b1-3)[Neu5Ac(a2-6)Gal(b1-4)GlcNAc(b1-3)Gal(b1-4)GlcNAc(b1-6)]GalNAc
# Method in brief: as §1
# [43] = target: Neu5Ac(a2-8)Neu5Ac(a2-3)Gal(b1-4)Glc
# Method in brief: as §1
binder,measurement,setting,value
B1,glycan array binding signal (z-score),Fuc(a1-2)Gal(b1-4)GlcNAc,-0.294
same,glycan array binding signal (z-score),[1],0.023
same,glycan array binding signal (z-score),[2],-0.362
same,glycan array binding signal (z-score),Fuc(a1-2)[Gal(a1-3)]Gal,-0.26
same,glycan array binding signal (z-score),[3],-0.303
same,glycan array binding signal (z-score),[4],0.434
same,glycan array binding signal (z-score),[5],-0.31
same,glycan array binding signal (z-score),[6],-0.132
same,glycan array binding signal (z-score),[7],-0.286
same,glycan array binding signal (z-score),[8],-0.178
same,glycan array binding signal (z-score),[9],-0.267
same,glycan array binding signal (z-score),Gal(b1-3)Gal(b1-4)GlcNAc,-0.121
same,glycan array binding signal (z-score),[10],-0.32
same,glycan array binding signal (z-score),[11],-0.203
same,glycan array binding signal (z-score),[12],-0.345
same,glycan array binding signal (z-score),[13],-0.184
same,glycan array binding signal (z-score),[14],-0.335
same,glycan array binding signal (z-score),[15],0.207
same,glycan array binding signal (z-score),[16],-0.187
same,glycan array binding signal (z-score),[17],3.82
same,glycan array binding signal (z-score),[18],3.22
same,glycan array binding signal (z-score),[19],6.08
same,glycan array binding signal (z-score),[20],4.69
same,glycan array binding signal (z-score),[21],5.73
same,glycan array binding signal (z-score),Gal4S(b1-4)GlcNAc,-0.154
same,glycan array binding signal (z-score),Gal6P(b1-4)GlcNAc,-0.708
same,glycan array binding signal (z-score),GalNAc(b1-3)GalNAc,-0.167
same,glycan array binding signal (z-score),GalNAc(b1-6)GalNAc,-0.3
same,glycan array binding signal (z-score),[22],-0.406
same,glycan array binding signal (z-score),[23],0.094
same,glycan array binding signal (z-score),[24],-0.169
same,glycan array binding signal (z-score),[25],-0.553
same,glycan array binding signal (z-score),[26],-0.213
same,glycan array binding signal (z-score),[27],-0.288
same,glycan array binding signal (z-score),[28],-0.338
same,glycan array binding signal (z-score),[29],6.51
same,glycan array binding signal (z-score),[30],-0.262
same,glycan array binding signal (z-score),[31],-0.103
same,glycan array binding signal (z-score),[32],-0.258
same,glycan array binding signal (z-score),[33],-0.048
same,glycan array binding signal (z-score),[34],-0.017
same,glycan array binding signal (z-score),[35],-0.249
same,glycan array binding signal (z-score),[36],7.02
same,glycan array binding signal (z-score),[37],9.05
same,glycan array binding signal (z-score),[38],-0.271
same,glycan array binding signal (z-score),[39],4.49
same,glycan array binding signal (z-score),[40],-0.031
same,glycan array binding signal (z-score),[41],4.67
same,glycan array binding signal (z-score),[42],8.64
same,glycan array binding signal (z-score),[43],-0.117

# From the supplement of paper PMC8728848
